Compound activity from PubChem BioAssay.
The list is not random: actives were taken first. Their share in the collection is about 4.2%.
Hsp70 activator: Hsp70 transcriptional activators, primary screen, cell-based, HeLa, Hsp70 promoter luciferase, luminescence, 10 µM. HeLa Hsp70 promoter luciferase reporter; scaled: vehicle 0, proteasome-inhibitor control 100%. activation, % at 10 µM. 200,000 compounds, 0.04% hits. AID 1203, 2008;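 active = activation above the mean across all tested compounds plus 3 SD, cutoff set per campaign, cut at about 5.5% in these data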
S1P4 agonist: S1P4 receptor agonists, primary screen, cell-based. Sphingosine 1-phosphate receptor 4 (Homo sapiens), O95977. S1P4-expressing cell line, agonist reporter assay. activation, % at 4.98 µM. 220,000 compounds, 0.35% hits. AID 1509, 2009; in the data active = activation above about 11%
Target sequence (O95977 whole entry, looked up): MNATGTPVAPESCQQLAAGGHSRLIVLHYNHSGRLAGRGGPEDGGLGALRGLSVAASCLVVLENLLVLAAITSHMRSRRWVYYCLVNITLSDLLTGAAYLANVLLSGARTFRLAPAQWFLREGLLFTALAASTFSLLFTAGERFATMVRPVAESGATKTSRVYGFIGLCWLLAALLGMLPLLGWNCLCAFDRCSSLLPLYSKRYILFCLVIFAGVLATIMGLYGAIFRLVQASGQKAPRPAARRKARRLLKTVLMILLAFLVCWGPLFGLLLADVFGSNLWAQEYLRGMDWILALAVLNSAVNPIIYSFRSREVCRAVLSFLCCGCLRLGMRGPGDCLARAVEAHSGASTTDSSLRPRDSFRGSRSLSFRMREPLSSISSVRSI
CHOP inh: inhibitors of CHOP promoter induction, primary screen, cell-based, unfolded protein response, luciferase reporter; AID 2732, 2010; 220,000 compounds, 3.8% hits; CHO-K1 CHOP-promoter luciferase, tunicamycin-induced, 15-18 h; inhibition, % at 10 µM;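 active = compounds that reduced the stress-induced luciferase reporter signal by more than about 70% of percent inhibition, limit read from the data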
S1P4 antag: S1P4 receptor antagonists, primary screen, cell-based | Sphingosine 1-phosphate receptor 4 (Homo sapiens), O95977 | inhibition, % at 4.98 µM | 220,000 compounds, 0.26% hits | S1P4-expressing cells, antagonist mode, reporter read-out; in the data active = inhibition above about 29%
CHOP inh conf: retest of CHOP induction inhibitors, confirmation, cell-based; inhibition, % at 10 µM; 2,100 compounds, 45% hits; CHO-CHOP promoter luciferase reporter, tunicamycin-induced, luminescence; shares compounds with CHOP inh;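 active = mean of three repeat readings of reporter signal inhibition above a set limit, cut at about 70% in these data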
Of the large screens only hits and unclear results are named; the others gave an inactive call (follow-up assays come after a bar, where shown).

OCCC1CN(Cc2cccn2-c2ccccn2)CCN1C1CCCC1 (stereo unspecified)	none
CC(=O)CSc1nnc2c3ccccc3nc(C(C)(C)C)n12	none
COC(=O)CCC(=O)OC1(C)C(=O)C=C2C=C(C3CC3)N(C3CCCC3)C=C2C1=O (stereo unspecified)	none (no result: Hsp70 activator, S1P4 agonist, S1P4 antag)
Cc1cc2c(cc1C)C(c1cccc([N+](=O)[O-])c1)CC(=O)N2 (stereo unspecified)	none
COc1ccc(CN(C(=O)CN2C(=O)COc3ccccc32)C2CCCC2)c(OC)c1	none
CN=c1scc(C)n1/N=C/c1cc(Br)c(O)c(OC)c1	none
Cc1cccc2c1NC(=O)/C2=C\C(=O)c1cccs1	CHOP inh 110 | CHOP inh conf inactive
CC1=C(C(=O)Nc2ccc(C)cc2C)C(c2cccc(Cl)c2)n2nc(C(=O)OC(C)C)nc2N1 (stereo unspecified)	CHOP inh 105.7 | CHOP inh conf 117.5
O=C(COC(=O)c1cccc(C(F)(F)F)c1)NCc1ccc(Cl)cc1	none
Cc1ccc(C(=O)Nc2cnc3ccccc3c2)cc1	CHOP inh 98.4 | CHOP inh conf 117.2
Cc1ccc(CNC(=O)C2CCC(CNc3nc(=S)[nH]c4ccccc34)CC2)cc1 (stereo unspecified)	CHOP inh 97.9 | CHOP inh conf inactive
O=[N+]([O-])c1ccc(N/N=C/c2c[nH]c3ccccc23)c(S(=O)(=O)Nc2ccc(Cl)cc2)c1	CHOP inh 106.4 | CHOP inh conf inactive
O=C(Nc1cc(Cl)cc(Cl)c1)c1cccc(OC(F)F)c1	CHOP inh 97.4 | CHOP inh conf inactive
CNC(CC(=O)c1ccc([N+](=O)[O-])cc1)C(Cl)(Cl)Cl (stereo unspecified)	CHOP inh 109.6 | CHOP inh conf inactive
O=C(Cn1cnc2sc(-c3ccccc3)cc2c1=O)NCc1ccccc1	none
O=C1c2ccc3c4c(ccc(c24)C(=O)N1c1cccc(O)c1)C(=O)N(c1cccc(O)c1)C3=O	CHOP inh 100.9 (no result: Hsp70 activator) | CHOP inh conf 86.3
COC(=O)c1cc(S(=O)(=O)N2CCOCC2)c(Cl)cc1N1CCOCC1	none
Cc1cc(C(=O)CSc2nc3ccccc3o2)c(C)n1CC1CCCO1 (stereo unspecified)	none
COc1ccc(-c2csc3ncn(-c4ccc(C)cc4)c(=O)c23)cc1OC	none
O=C(/C=C/c1ccncc1)c1ccc(NC(=O)c2ccccc2F)cc1	CHOP inh 105.8, S1P4 antag 37.4 | CHOP inh conf inactive
CC(=O)N(C)c1ccc(N=Nc2c(C)[nH]n(C(N)=S)c2=O)cc1	none
Cc1ccccc1CCN(C(=O)Cn1nnc2ccccc21)C(C(=O)NC(C)(C)C)c1ccsc1 (stereo unspecified)	CHOP inh 98 | CHOP inh conf inactive
O=C(Nn1c(Cc2ccccc2)nc2ccccc2c1=O)c1c(O)c2cccc3c2n(c1=O)CCC3	none
CCOP(=O)(c1ccc(N(C)C)cc1)C(O)c1cc(OC)c(OC)c(OC)c1 (stereo unspecified)	none
Cc1ccc2nc(NC(=O)CSCC(=O)OCC(=O)c3ccc(Br)cc3)sc2c1	CHOP inh 100.2 | CHOP inh conf 106.8
Cc1cc(C)c2c(c1)/C(=C/C(=O)c1ccc(Br)s1)C(=O)N2	CHOP inh 110 | CHOP inh conf inactive
O=C(O)c1ccc(N/N=C/c2ccc3nccnc3c2)cc1	CHOP inh 100.9 (no result: Hsp70 activator) | CHOP inh conf 116.2
COc1ccccc1CCc1nnc(CCC(=O)N(C)Cc2ccncc2C)o1	none
C[C@H](NC(=O)OCc1ccccc1)C(=O)NNC(=O)[C@H](C)NC(=O)OCc1ccccc1	none (no result: Hsp70 activator, S1P4 agonist, S1P4 antag)
O=C(N/N=C/c1ccccc1)NC1CCCCC1	none
COc1ccccc1OCCNC(=O)c1ccc(S(=O)(=O)N(C)C)cc1	none
COc1ccc(/C=N/Nc2nonc2N)cc1	none
Cc1cc(/C=C2\C(=O)NN(c3ccccc3)C2=O)c(C)n1-c1ccccc1O	CHOP inh 96.4 (no result: Hsp70 activator) | CHOP inh conf inactive
Cc1cc(N/N=C/c2ccc(O)cc2O)nc(-c2ccccc2O)n1	CHOP inh 101.2 | CHOP inh conf inactive
O=C(NCCNc1ccc([N+](=O)[O-])cc1C(F)(F)F)c1ccc(F)cc1	none
CCn1cc(C(=O)O)c(=O)c2cc(F)c(N3CCN(C(=S)NC(=O)c4cccc(C)c4)CC3)cc21	none (no result: Hsp70 activator)
COc1ccc(OC)c(NC(=O)c2cc3n(n2)C(C(F)(F)F)CC(c2ccc4c(c2)OCO4)N3)c1 (stereo unspecified)	none (no result: CHOP inh)
CC(=O)c1sc(N/N=C\c2ccc(Br)cc2)nc1C	none
CCCOC(=O)c1ccc(Oc2cn[nH]c2-c2ccc(OC)cc2O)cc1	CHOP inh 106.4 | CHOP inh conf 115.8
COc1ccc(N2CC(C(=O)N/N=C/c3cccs3)CC2=O)cc1 (stereo unspecified)	none
COc1ccc(Cn2c(C)c(C)c(C#N)c2NC(=O)Nc2ccc(Cl)cc2)cc1	CHOP inh 105.8 | CHOP inh conf 102.9
Cc1cc(-c2nnc(SCC(=O)Nc3ccccc3)n2C)no1	none (no result: Hsp70 activator)
COc1ccc(C2NCCc3c2[nH]c2ccccc32)cc1CSc1nc2ccccc2s1 (stereo unspecified)	CHOP inh 99.5 | CHOP inh conf inactive
COc1ccccc1CN1CC(C(=O)N2CCN(c3ccc(F)cc3)CC2)CC1=O (stereo unspecified)	none
COc1ccc(Nc2nc(N)c([N+](=O)[O-])c(NCCO)n2)cc1	none (no result: Hsp70 activator)
CN(C(=O)CCl)C1CCCc2ccccc21 (stereo unspecified)	CHOP inh 105.9 | CHOP inh conf 80.2
O=C(Cn1ncc2c3ccccc3n(Cc3ccccc3)c2c1=O)NCc1ccco1	CHOP inh 96 (no result: Hsp70 activator) | CHOP inh conf inactive
CN1CCN(C(=O)c2ccc3c(c2)NC(=O)C(C)(C)O3)CC1	none
Cn1nc([N+](=O)[O-])c(C(C#N)c2ccccn2)c(Cl)c1=O (stereo unspecified)	CHOP inh 102.8 | CHOP inh conf inactive
Cc1cc(C)c(C(CC(=O)c2cccs2)C(C#N)C#N)c(C)c1 (stereo unspecified)	CHOP inh 103.5 | CHOP inh conf inactive
Cc1ccc(OCC(=O)N2N=C(C(F)(F)F)CC2(O)C(C)(C)C)cc1C (stereo unspecified)	CHOP inh 103.2 | CHOP inh conf 116.0
CCn1c(CC(=O)Nc2ccccc2F)nnc1SCC(=O)N1CCN(c2ccccc2)CC1	none
CCN1/C(=C/c2ccc3ccccc3[n+]2CC)C=Cc2ccccc21	none (no result: CHOP inh)
COc1cccc2cc(/C(=N/O)c3ccc(Br)cc3)oc12	CHOP inh 105.7 | CHOP inh conf inactive
COc1cc(/C=C/c2nc(N)nc(-c3ccccc3O)n2)cc(OC)c1OC	CHOP inh 96 | CHOP inh conf 76
Cc1ccc(C(=O)Nc2nc3ccccc3c(=O)s2)cc1	CHOP inh 102.4 | CHOP inh conf inactive
Cc1ccc(S(=O)(=O)Nc2nc3ccccc3nc2Nc2cccc(S(=O)(=O)N3CCCC3)c2)cc1	none
Cc1nn(Cc2ccccc2)c(C)c1NC(=O)c1cc(-c2ccc3c(c2)OCO3)on1	none
CC1(c2ccccc2)CC(C)(C)N2C(=O)/C(=C3\SC(=S)NC3=O)c3cccc1c32 (stereo unspecified)	CHOP inh 97.2 | CHOP inh conf 81.6
COc1ccc(C/C(C)=N/Nc2nc(C)cc(=O)[nH]2)cc1	none
Cc1ccc(NC2=Nc3ccccc3N3C2=Nc2c(c(C)nn2-c2ccccc2)C3c2ccc(O)c(O)c2)cc1 (stereo unspecified)	none
